According to PubChem BioAssay AID1508600 (Functional Genomics Laboratory (NCATS/FGL), 2020):
Screen size: about 53,000 sequences; about 3,700 (7%) were called active. Many of the other results were omitted from the sample, so actives are more common in it than they were. Values without a mark were called inactive.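 How the source made its calls: active means gene knockdowns whose robust z-score for IL-1 alpha signal is at least 2 or at most -2, so actives lie on both sides; inactive means the rest.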

Assay: Components of the Cytosolic LPS Sensing Pathway: Gene Identification via Genome-wide siRNA Screen;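 further: robust z of the log signal after scaling to non-targeting control siRNA wells of the plate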
Conditions: RAW264.7 macrophages, IL-1a HTRF, actives lie on both sides, screened at 100 nM (by protocol), cells primed 5 h with Pam3CSK4 first
Summary of the method: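 RAW264.7 mouse macrophages reverse-transfected with single siRNAs (100 nM final) for 48h, primed with Pam3CSK4 for 5 hours, then transfected with LipidA for 24 hour. Supernatant IL-1a read by HTRF; values normalized to negative-control median, log-transformed robust z-scores.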
In the case of GGCCUUGGUGAAAAUGCAGTT against Plaat1, the z-score is reported as -2.07 (active). For GCCAUUGCUUUAUAAGGUUTT against Olfr901, the z-score was -1.24. Sequence GAUUCUUACUUUGGUCUACTT against Olfr9 has a z-score of 0.62. With GGACUUGACCUCAAGGGAATT against Sox6 the z-score was 2.35 (active). In the case of GGUUAACAUUUUCAGUCAUTT against Itga2, the z-score is reported as -0.986. Work on GGCCUUCACGUCUGGAAAUTT against Cnot10 yielded a z-score of -0.163. CCUGAAAGCUAAUAUGAAATT against Defb44-ps gave a z-score of 0.0593. With GGUUCUCAUCAUUUCAACUTT against Sh3bgrl the z-score was -1.61. GGCAGAUGGCCGAAUUGAUTT against Rest showed a z-score of -1.13. GCCGCUACUCUCCUCAAAATT against Card19 showed a z-score of -0.329. Sequence GGACAAGAUAGGAGGAGACTT against Abhd16a has a z-score of -0.776. Sequence GGUGAAAAUACAUUGCCAGTT against Plk4 has a z-score of -0.712. For CGAUUCUUUAGGAACUUUGTT against Pak7, the z-score was -0.0771. Work on GGUAGAACUUAUUGUGGACTT against Ly6f yielded a z-score of -0.692. Work on GGAUGAGCAAGAAAUCCCUTT against Ccdc137 yielded a z-score of -0.873. For CCCACUACUGUAAGACAUGTT against Trim46, the z-score was 0.614. Work on GGCUAAGAAUGAGACUGGUTT against Abcg4 yielded a z-score of -0.0869. With GGAUAAUACAUCCCAAAACTT against Prkar2b the z-score was -0.607. In the case of GCUCCAACUACAUUGACUATT against Olfr1410, the z-score is reported as -0.396. In the case of GUACAAGCUCAAGUGCUCGTT against Casz1, the z-score is reported as -0.463. Sequence CCAUCCCAUUUAAUGGAUGTT against Olfr1257 has a z-score of 1.09. In the case of CGAAGAUAAUUAUGGAGCCTT against Fat4, the z-score is reported as 0.548. For GCCUAAUGCCAACUCACAATT against Samd7, the z-score was -1.49. With GCUAUUGUAGUGGUUACUGTT against Vmn2r57 the z-score was 2.21 (active). For GGAUCAACGAGGUAAAGUCTT against Itga8, the z-score was 0.101. Work on CCAGAUUGUGUUCACGAUGTT against Rasgrf2 yielded a z-score of 0.888. In the case of CCCAAGCAACCCUUAUCAATT against Mcee, the z-score is reported as -0.315. Sequence GGCAGACCCAUAAUUAAUCTT against Arsk has a z-score of -0.567. For GGUGAUAGUACUGUCAGCCTT against Olfr1225, the z-score was -0.517. CCCUGGUAAACACCAAUAGTT against Ctnna1 gave a z-score of 0.849. In the case of GCAUUUGUACAUUGUGACUTT against Ces5a, the z-score is reported as -2.28 (active). Sequence GGAGGUGGAACUGCUGUAUTT against Fam180a has a z-score of -0.257. With GGGUCUACCACAUGUACAUTT against Slc16a6 the z-score was 2.23 (active). For GGUGUCUGGAGGGAGAUUUTT against Peli3, the z-score was 0.245. In the case of GCUCCUAUGGCAACAUCGUTT against Olfr303, the z-score is reported as 2.11 (active). In the case of GGCCAGGAGAAGAAGAUACTT against Tet2, the z-score is reported as -0.261. Sequence GGACAUGUUUGUGUUAAAGTT against Ctnna1 has a z-score of 0.187. With GGCAAAGUAUAAAGAAGUATT against Gkap1 the z-score was 2.23 (active). Sequence GGGAUAAAAACCAUGGUUUTT against Pramel27 has a z-score of 0.113. In the case of GGAAUAUCCGUAAUAACUATT against Grin2b, the z-score is reported as 2.82 (active). Work on GGUCAUAGCAUCUACGGCUTT against Gm4793 yielded a z-score of -0.11. CCACACACUGAUCAACGUGTT against Unc93b1 showed a z-score of 0.336. In the case of CGGAUUCAGUAUUAGCAAUTT against Ogt, the z-score is reported as -2.4 (active). GCACCAUUCUAGGAGUCAUTT against Lonp2 gave a z-score of -0.504. For GGCACUGUUCUCAUCUGUGTT against Olfr736, the z-score was -2.41 (active). For GGAACAACUUUCAUCUCACTT against Anxa10, the z-score was 1.34. For GGUAUUUGUGCCAAUUGCCTT against Ccr6, the z-score was -0.302. Sequence GGACAAGCAAGGUCAAUCATT against Taar1 has a z-score of -1.11. For CGUACAUCAGAAUGUUAAUTT against Fkbp4, the z-score was 1.46. In the case of GGAGAAAGGAUUGUGUUUGTT against Clec10a, the z-score is reported as 2.2 (active). For GGUGAACCUCAAUAAUAUCTT against Tmod4, the z-score was 0.274. For CCCAGUUGACAGGAGACCATT against Hps6, the z-score was 1.13. For GGGUAGCUUUAAAUAAAGGTT against Olfr801, the z-score was 2.47 (active). In the case of GGACGAUUCUUUUCUCCAGTT against Surf1, the z-score is reported as -2.07 (active). Sequence GCCAGUCAUGCCUAUUUUCTT against Zmym6 has a z-score of -0.528. In the case of GGUGCUACAAGUGUACUGATT against Zswim2, the z-score is reported as -2.14 (active). With CCAUACAAGAGUGACAGUUTT against Olfr810 the z-score was -0.736. GGCAGCUUAGCUGUUCGUCTT against Socs4 showed a z-score of -0.664. In the case of GCCCACCGACUUUAUUAACTT against Tfap2d, the z-score is reported as 0.541. GAGAACCAGGCUAUGUCUGTT against Defa-rs10 gave a z-score of 0.623. GGUUUCAUUUGGAUUUGCATT against Glyr1 showed a z-score of 0.491. CCAUCCGUAACAUCGACUGTT against Mboat7 gave a z-score of -0.293. In the case of GGCACGAGCUCUCAUCUUUTT against Slc27a4, the z-score is reported as -0.752. In the case of “CCAAAUAUCACACACCCGATT against Fam187a”, the z-score is reported as 0.798. With GCCACUACUAAUAGCAUGUTT against 5330438I03Rik the z-score was -1.68. GGAUGAUAUCGGAGCCUGCTT against Clec4g gave a z-score of 0.392. For GGAGAGUGCUGAUGUUCUGTT against Rhox6, the z-score was 2.26 (active). GGUGGUGGCAGAAAUGAAUTT against Dpep2 gave a z-score of -0.946. For GCAGGUUCACGACACCAACTT against Sv2a, the z-score was -1.35. Sequence CGAGACUCUAUCUUUGUCCTT against St3gal3 has a z-score of -0.785. For GGCAUGCUUGGCUUAUUUGTT against Kcnk4, the z-score was 0.0317. With GGCUAAUGAAGCACGCAGATT against Tspan33 the z-score was 0.264. With GGAUAUCAGGGUUGUUAAGTT against Txnl4b the z-score was 0.952. Sequence GGUCAGUCAACAUGAACUUTT against Acad9 has a z-score of 0.0973. In the case of GGUCUUCAGCCCAAGAAAUTT against Dsg2, the z-score is reported as 0.127. For GGCUGAAGAGGAUCGGUACTT against Atpif1, the z-score was 2.08 (active). With GCUUAGGAAUGGCGACAACTT against Vmn1r188 the z-score was -0.413. GGGAAUGAAAUGUUCUUCGTT against Ttl showed a z-score of -0.121. In the case of GGCUACAAGGAGAAGUUUGTT against Traf3, the z-score is reported as 2.02 (active). With GCUCAACUUGGAAUUGGAGTT against Arhgap29 the z-score was 2.28 (active). Work on GGAGUUUCAGCAGUCGUGATT against Prkrip1 yielded a z-score of -0.94. For GCCAUUUGUCCACAAAAUGTT against Ces2g, the z-score was -2.06 (active). GGGAGAUUGCAUUUGGAGCTT against Olfr678 gave a z-score of 0.317. For GGUGUGGAACGACAAACAGTT against Pla2g4f, the z-score was -2.8 (active). Sequence GCGAUAAGCAGAAUGGCAGTT against 8030462N17Rik has a z-score of -0.9. For CCUACUCAAGAAGCUCAGUTT against Hpse, the z-score was -2.47 (active). Work on CCUUGUUGUGACAAGCUUUTT against Rchy1 yielded a z-score of -0.362. Sequence CGAAGAGAUCAGUAAUAUGTT against Kif21a has a z-score of 0.31. CGUGGGCUCUGUUGACAUUTT against Olfr492 showed a z-score of 0.869. Sequence AUCUCUCGGUGGUGGACUGTT against Olfr1474 has a z-score of 0.583. Work on GGAUGAAAACACUGAAUACTT against Olfr644 yielded a z-score of -0.714. In the case of GGUGAAUCAGACAUACUAUTT against Snupn, the z-score is reported as 3.31 (active). With GCUCGAUUCAGAAAUCUACTT against Sgce the z-score was -0.735. Work on “GGUUUUUGAUGAUUGCUUUTT against Slc49a4” yielded a z-score of 0.221. GCCAGAAUGGACUUGAGAATT against Vmn1r227 showed a z-score of -1.21. In the case of CCUUUCCUACUCUGUACCCTT against Abcg1, the z-score is reported as 2.22 (active). Work on GGUCAAGAGUGCCCUAAAATT against Olfr398 yielded a z-score of -1.63. With GCUGCAUAGAAUGACACGATT against Pip5kl1 the z-score was 0.851. For GGUGAUUUUCGAUAUACACTT against Dclre1b, the z-score was 0.257. For GACCAACCCUCACUAAGCUTT against Tcstv3, the z-score was -0.364. Work on GGAACUAAAUAUCCCUAUGTT against Polr3gl yielded a z-score of -1.26. In the case of GCCUCAUCCCUAUAGUCCUTT against Spaca9, the z-score is reported as -0.257. Work on GGCUGAGAACAUCAAAAAATT against Folh1 yielded a z-score of 0.816. In the case of GGAACAGGCAACAUGAUUGTT against Nlgn3, the z-score is reported as 0.376. Work on GCAUCGUCUAUAUUUUUGGTT against Timm50 yielded a z-score of -1.56. For CGGCGUGUUUAUUUGCUAUTT against Rab27a, the z-score was -1.38. GGAUUAAUCAAACUGAGAGTT against Lrrtm2 showed a z-score of -1.24. In the case of GGGCAUAGUGACCAGGUUATT against Fgf14, the z-score is reported as 2.67 (active).
